Compound activity as filed in PubChem.
Rows were chosen to be rich in hits. Some 5.7% of all compounds tested hit in one or more screens of this group.
RORg inh: qHTS for inhibitors of ROR gamma transcriptional activity; 5.4% of 310,000 active; Potency, µM (doses to about 53.6 µM), for inactives: at the top dose activity change, negative = inhibition, usual class: inhibitors; Nuclear receptor ROR-gamma (Mus musculus), P51450; AID 2551, 2010; Drosophila S2 Gal4-RORgamma UAS-luciferase reporter, 20 h; note: nearly all actives have a fitted effect of over 60% in size
Target sequence (P51450 whole entry, looked up, the tested form may be a part): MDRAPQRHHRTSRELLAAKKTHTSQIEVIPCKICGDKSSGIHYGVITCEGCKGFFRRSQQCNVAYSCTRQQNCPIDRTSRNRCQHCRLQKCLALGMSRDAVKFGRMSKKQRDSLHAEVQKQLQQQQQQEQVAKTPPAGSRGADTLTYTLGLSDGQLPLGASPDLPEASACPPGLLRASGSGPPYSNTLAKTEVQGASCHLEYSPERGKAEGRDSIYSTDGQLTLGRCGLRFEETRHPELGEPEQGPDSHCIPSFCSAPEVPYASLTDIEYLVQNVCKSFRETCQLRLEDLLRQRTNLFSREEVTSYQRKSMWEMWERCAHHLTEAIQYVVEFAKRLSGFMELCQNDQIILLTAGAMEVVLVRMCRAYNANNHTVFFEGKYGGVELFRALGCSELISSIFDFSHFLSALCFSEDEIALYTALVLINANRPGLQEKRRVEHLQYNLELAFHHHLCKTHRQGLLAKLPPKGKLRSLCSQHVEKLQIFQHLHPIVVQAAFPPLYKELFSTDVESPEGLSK
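Drosophila S2 cells stably expressing Gal4-DBD/mouse RORγ fusion under metallothionein promoter plus UAS-luciferase; compound 1 h, then 700 uM CuSO4 induction for 20 h at ambient temperature; inhibition read as reduced luminescence.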
B2AR arrestin: qHTS assay of beta-arrestin-biased ligands of beta2-adrenergic receptor | Potency, µM (series often up to 46.1 µM), inactives show at the highest dose activation, actives largely listed as activators | AID 492947, 2010 | Beta-2 adrenergic receptor (Homo sapiens), P07550 | beta-arrestin recruitment to beta2AR, cell-based reporter | 0.02% of 330,000 active;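 note: 0% = DMSO controls and full agonism = EC100 isoproterenol or metaproterenol; nearly all actives have a fitted effect of over 65% in size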
VP16 counter: VP16 counterscreen qHTS for inhibitors of ROR gamma transcriptional activity; 3.5% of 310,000 active; Drosophila S2 Gal4-VP16 UAS-luciferase, luminescence, 20 h; AID 2546, 2010; Potency, µM (titrated, usually from 53.6 µM), without a hit: at the top dose activity, negative = inhibition, actives largely listed as inhibitors;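 note: Gal4-VP16 expression switched on by copper sulfate through the metallothionein promoter; nearly all actives have a fitted effect of over 50% in size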
NPSR antag: qHTS Assay for Antagonists of the Neuropeptide S Receptor: cAMP Signal Transduction | Q6W5P4 | CHO-NPSR cells, cAMP TR-FRET, antagonist mode | Potency, µM (series often up to 38.3 µM), inactives show top-dose activity change, negative = inhibition, hits mostly inhibitors | 1% of 220,000 active; note: nearly all actives have a fitted effect of over 50% in size
Starred values were filed as active, the others as inactive; ? = inconclusive; nt = no result given; [ ] = dose if it differs, or a comment. Calls come from the whole dose curve; as a rule, active = well fitted curve in the direction sought with a large enough effect; inconclusive = small, poorly fitted or top-dose-only effect, or another doubt; inactive = no such curve, though single readings can be large; an effect the other way counts as inactive or inconclusive. Unless noted, % is set by controls: 0 for no effect and ±100 for the full control effect; potency is the fitted concentration of half-maximal effect.

SMILES	RORg inh	B2AR arrestin	VP16 counter	NPSR antag
COc1cc(C(=O)O/N=C2/C=CC(=O)C(C)=C2C)cc(OC)c1OC	3.5µM*	0%	4.5µM*	6%[46.1 µM]
CCOC(=O)C1=C(C)N(CC)C(=S)NC1c1ccc(Cl)cc1 (centres undefined)	7.1µM*	0%	6.3µM*	-22%
C/C(CC(=O)C(F)(F)F)=N\NC(=O)/C(C#N)=C/N(C)C	8.9µM*	0%	?	20%
CCOC(=O)c1ccc(NC(=S)N(Cc2cccnc2)Cc2ccco2)cc1	-2%	0%	-3%	-16%
O=c1c(-c2cccc(F)c2)nc2cncnc2n1Cc1ccccc1Cl	-19%	nt	4%	nt
CC1=CC(=O)C(C(C)C)=C/C1=N/OS(=O)(=O)c1ccccc1	2.8µM*	0%	2µM*	4µM*
CNC(=S)NNC(=O)c1sc2cc(C(F)(F)F)cnc2c1-c1cccnc1	18µM*	-1%	-2%	-7%
C=C1C(c2ccc(C)cc2)=CCc2cc(C)cc(C)c21	-24%	nt	6%	nt
FC(F)(F)c1ccccc1/C=N/n1c(COc2ccccc2)n[nH]c1=S	5.6µM*	-1%	10µM*	nt
CCOC(=O)C1CCN(C(=O)CSc2nc3ncccc3[nH]2)CC1	-1%	0%	-10%	nt
CC1=NN(c2ccc(C)cc2)C(=O)/C1=C\C=C\c1ccccc1	?	0%	?	-37%
CCCCCCCCCCCCCC[C@@H](O)[C@@H](O)[C@H](CO)NC(C)=O	5%	nt	-3%	nt
COCCNC(=S)N/N=C(\C)c1ccccc1O	0.2µM*	0%	0.45µM*	-23%
O=c1[nH]ncc(N/N=C\c2ccc(O)cc2O)c1Cl	-9%	0%	6%	-11%
CCOC(=O)C1=C(C)C(c2ccccc2OC)NC(=S)N1 (centres undefined)	2.8µM*	0%	0%	-5%[46.1 µM]
CC1CCN(C(=O)CNC(=O)c2cccc(OC(F)F)c2)CC1	18%	0%	1%	3%
Cc1ccc(C(CCNC(C)c2cccs2)c2ccco2)cc1 (centres undefined)	-11%	-1%	-11%	33%
Cc1cccc(C(=O)NC(C)C(c2cccs2)N2CCOCC2)c1 (centres undefined)	15%	0%	10%	14%
CCn1c(C)nc2cc(-c3nnc(-c4c(-c5ccccc5)noc4C)o3)ccc21	?	0%	5µM*	?
O=C(Cl)CCCCCCCC(=O)Cl	-3%	nt	1%	nt
Cc1cccc(OCCCCCn2ccnc2)c1C	?	0%	?	18%[46.1 µM]
O=C(NCc1ccccn1)c1c(O)c2cccc3c2n(c1=O)CC3	2.8µM*	0%	?	-6%[46.1 µM]
Cc1cccc(-n2c(-c3csc(C)c3)n[nH]c2=S)c1	4µM*	0%	8.9µM*	-21%[46.1 µM]
CC1=CC(=O)C=C(C)C1=NOS(=O)(=O)c1ccccc1	18µM*	0%	18µM*	7.9µM*
COc1ccccc1NS(=O)(=O)c1cc(N2Cc3ccccc3C2=N)ccc1N1CCOCC1	-3%	0%	-15%	2.5µM*
SMILES	RORg inh	B2AR arrestin	VP16 counter	NPSR antag
Cc1ccc(O)c(-c2cc(-c3ccccc3[N+](=O)[O-])[nH]n2)c1	?	-1%	?	-27%
Oc1ccc(Cl)cc1-c1cc(-c2ccccc2Cl)[nH]n1	4.5µM*	0%	10µM*	0%[46.1 µM]
C=CCNC(=S)NNC(=O)C(CCC(C)C)CC(C)(C)O (centres undefined)	14µM*	0%	?	-9%[46.1 µM]
CC(C)C[C@H](NC(=O)[C@H](Cc1c[nH]c2ccccc12)NC(=O)[C@H](CCCCN)NC(=O)CNC(=O)[C@H](CC(C)C)NC(=O)[C@H](CO)NC(=O)[C@@H](N)Cc1cnc[nH]1)C(=O)NCC(=O)N[C@@H](Cc1cnc[nH]1)C(=O)N1CCC[C@H]1C(=O)N[C@@H](CC(=O)O)C(=O)N[C@@H](CCCCN)C(=O)N[C@@H](Cc1ccccc1)C(=O)O	4%	nt	1%	nt
COc1ccc(CNC(=O)/C(C)=C\C(=O)O)cc1	5.6µM*	0%	10µM*	26%
Cc1sc2ncnc(Nc3ccccc3)c2c1C	0%	0%	7%	-2%[46.1 µM]
CC(C)OC(=O)c1ccc(NC(=O)c2cncc(Br)c2)cc1	?	-1%	-10%	-3%
Cc1ccc(-c2cc(C3C4C=CCC(C)C4C(=O)N3Cc3ccccc3)ccc2F)cc1 (centres undefined)	2%	nt	-3%	nt
CCCCn1c(Nc2ccc(OC)cc2)nc2ccccc21	10µM*	0%	?	nt
CCOc1nc(NC2CCCCC2)nc(NC(C)(C)C)n1	?	-1%	16µM*	?
Clc1ccc(-n2nnnc2SCc2cn3ccccc3n2)cc1	?	0%	-22%	-18%[46.1 µM]
Cn1cccc1/C=N/NC(=O)c1cccnc1	-40%	0%	1%	-2%
COc1cccc(OCCSc2nnc3sc4ccccc4n23)c1	-22%[0.365 µM]	0%	nt	-2%[46.1 µM]
CC(C)c1c(C(=O)N/N=C/c2cccs2)nnn1-c1nonc1N	?	-1%	-88%	nt
CCOC(=O)c1cnc(-n2nc(C)cc2C)nc1N(C)C	1.1µM*	?	4.5µM*	?
COC(=O)[C@@]1(C)C=C[C@@H](Cc2ccccc2)N1C	-15%	nt	2%	nt
O=C(CN1C2=NCCN2c2ccccc21)C12CC3CC(CC(C3)C1)C2	16µM*	-1%	-28%	-16%[46.1 µM]
CCc1ccc(C2=NN(c3ccc(S(N)(=O)=O)cc3)C(c3ccc(F)cc3)C2)cc1 (centres undefined)	?	0%	?	10µM*
Cc1cc(=O)[nH]c2sc(C(=O)N3c4ccccc4CC3C)c(N)c12 (centres undefined)	nt	0%	nt	nt
NS(=O)(=O)c1ccc(CCNC(=O)C2CC(=O)N(Cc3ccccc3Cl)C2)cc1 (centres undefined)	nt	-1%	nt	nt
O=C(NNC(=O)c1ccccc1O)c1cccc(Br)c1	5µM*	-1%	-7%	nt
O=C(CNC(=O)c1ccc(Cl)cc1Cl)NCC1CCCO1 (centres undefined)	-3%	1%	-1%	nt
C/C(=N\NC(=O)c1cccc(S(=O)(=O)N2CCCC2)c1)c1cccs1	13µM*	-1%	?	7%
COc1ccc(/C=N/N2C(=O)CSC2=S)cc1	16µM*	nt	3%	-1%[46.1 µM]
CCn1c(SCC(=O)c2ccc(Cl)cc2)nnc1-c1ccoc1C	?	5%	?	?
SMILES	RORg inh	B2AR arrestin	VP16 counter	NPSR antag
Cc1csc(NC(=O)CSc2nnc(-c3cc(C)on3)o2)n1	14µM*	0%	14µM*	4%
COc1ccccc1-c1cc(C(F)(F)F)nc(S(=O)(=O)CCCC(=O)Nc2cc(C)on2)n1	11µM*	0%	7.9µM*	?
O=C(Nc1ccc(-c2nc3cccnc3s2)cc1)C1CCCO1 (centres undefined)	18µM*	0%	11µM*	-2%
CC(C)(C)c1ccc(-n2ncc3c2CCCC3NC(=O)CN2CCOC2=O)cc1 (centres undefined)	-3%	0%	13µM*	nt
Cc1cc(C(=O)Nc2ccc3c(c2)OCCO3)c(C)o1	-38%	-2%	-15%	-2%[46.1 µM]
O=C(Nc1ccc(S(=O)(=O)NC2=NCCCCC2)cc1)c1cc(S(=O)(=O)N2CCOCC2)ccc1F	-24%	0%	13%	nt
C=CCC1(CC=C)CCCN1C(=O)c1cc(COc2cccc(C(F)(F)F)c2)on1	-29%	-1%	13µM*	nt
COc1ccc(C(=O)NC(=S)Nc2ccc(CN3CCCCC3)cc2)cc1Cl	20µM*	0%	?	-14%
